# Several values for one entry are separate records, joined by “and”; a condition that tells them apart may be missing. Equal entries are not always repeated. Inconclusive results are not listed. Some compounds were tested as several samples or in several runs, with calls that do not always agree. Activity calls are given as the source filed them. How the source made its calls: active means hit-call score of the fitted dose curve at least 0.9, where 1 is the maximum; inconclusive means response in the unintended direction; inactive means score below 0.9.
# What was measured:
# [1] = target: human Protein Tyrosine Phosphatase Receptor Type F (PTPRF), PTPRF (gene 5792) (UniProt P10586); assay: NVS_ENZ_hPTPRF: NovaScreen (NVS) Enzymatic Assay for human Protein Tyrosine Phosphatase Receptor Type F (PTPRF) (AID 2283213)
# How it was run: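 Cell-free fluorescence enzyme assay with recombinant protein and substrate; product separated by electrophoretic mobility shift. Read 1 h after dosing, single 25 uM duplicate screen, then concentration-response up to 50 uM; loss of signal vs DMSO.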
# [2] = target: human Protein Tyrosine Phosphatase Receptor Type M (PTPRM), PTPRM (gene 5797) (UniProt P28827); assay: NVS_ENZ_hPTPRM: NovaScreen (NVS) Enzymatic Assay for human Protein Tyrosine Phosphatase Receptor Type M (PTPRM) (AID 2283215)
# How it was run: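 Read-out is fluorescence after electrophoretic separation of substrate and product, taken 1.33 h post-dosing with recombinant enzyme. Compounds screened at 25 uM in duplicate, then concentration series for actives; activity as signal loss relative to DMSO.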
# [3] = target: human Protein Tyrosine Phosphatase Non-receptor Type 2 (PTPN2), PTPN2 (gene 5771) (UniProt P17706); assay: NVS_ENZ_hPTPN2: NovaScreen (NVS) Enzymatic Assay for human Protein Tyrosine Phosphatase Non-receptor Type 2 (PTPN2) (AID 2283207)
# Method: (§1) NVS_ENZ_hPTPN2 is a biochemical, single-readout assay that uses extracted gene-proteins in a cell-free assay. Measurements were taken 1 hour after chemical dosing in a 384-well plate.NVS_ENZ_hPTPN2 is one of one assay component(s) measured or calculated from the NVS_ENZ_hPTPN2 assay. It is designed to make measurements of enzyme activity, a form of enzyme reporter, as detected with fluorescence intensity signals by Fluorescence and electrophoretic mobility shift technology.Data from the assay component NVS_ENZ_hPTPN2 was analyzed into 1 assay endpoint. This assay endpoint, NVS_ENZ_hPTPN2, was analyzed in the positive analysis fitting direction relative to DMSO as the negative control and baseline of activity. Using a type of enzyme reporter, loss-of-signal activity can be used to understand changes in the enzymatic activity as they relate to the gene PTPN2. Furthermore, this assay endpoint can be referred to as a primary readout, because this assay has produced multiple assay endpoints where this one serves a enzymatic activity function. To generalize the intended target to other relatable targets, this assay endpoint is annotated to the phosphatase intended target family, where the subfamily is non-receptor tyrosine phosphatase.
# Binding assays used specific radioligands (tritiated, iodinated) with non-radioactive competitive displacement ligands in agonist or antagonist protocols (as indicated) and various reference compounds and inhibitors to titrate specific binding to receptors and transporters. Most enzyme assays (CYPs, kinases, phosphatases, proteases, HDACs) used recombinant protein and specific substrates (fluorescence mostly, some colorimetric and radioactive) and inhibitors, followed by a biochemical separation of substrate and product. All assays for the biochemical HTS were initially run in duplicate at a single concentration (10 uM for CYP450 assays and 25 uM for all others). […] Each assay was run with positive and negative controls, and concurrent controls on every plate. The follow-up (secondary) screen tested active chemical-pairs in concentration series, as well as a few additional assays not tested in the primary screen, some selected negative inactives, and several cases re-run in the concentration series for confirmatory purposes.
# [4] = target: human Protein Tyrosine Phosphatase Non-receptor Type 9 (PTPN9), PTPN9 (gene 5780) (UniProt P43378); assay: NVS_ENZ_hPTPN9: NovaScreen (NVS) Enzymatic Assay for human Protein Tyrosine Phosphatase Non-receptor Type 9 (PTPN9) (AID 2283209)
# Method: as §1, with “NVS_ENZ_hPTPN9” for “NVS_ENZ_hPTPN2”, “gene-proteins from SF9” for “gene-proteins”, “1.33 hours” for “1 hour”, “plate.NVS_ENZ_hPTPN9” for “plate.NVS_ENZ_hPTPN2”, “NVS_ENZ_hPTPN9,” for “NVS_ENZ_hPTPN2,”, “PTPN9.” for “PTPN2.”
# Binding assays used specific radioligands (tritiated, iodinated) with non-radioactive competitive displacement ligands in agonist or antagonist protocols (as indicated) and various reference compounds and inhibitors to titrate specific binding to receptors and transporters. Most enzyme assays (CYPs, kinases, phosphatases, proteases, HDACs) used recombinant protein and specific substrates (fluorescence mostly, some colorimetric and radioactive) and inhibitors, followed by a biochemical separation of substrate and product. All assays for the biochemical HTS were initially run in duplicate at a single concentration (10 uM for CYP450 assays and 25 uM for all others). Assay-chemical combinations meeting a pre-defined threshold (e.g., 30% inhibition and other criteria defined below) were then run in singleton concentration-response format with maximum concentration of 20 uM for CYPs and 50 uM for all others. Each assay was run with positive and negative controls, and concurrent controls on every plate. The follow-up (secondary) screen tested active chemical-pairs in concentration series, as well as a few additional assays not tested in the primary screen, some selected negative inactives, and several cases re-run in the concentration series for confirmatory purposes.
# [5] = target: human Protein Tyrosine Phosphatase Non-receptor Type 6 (PTPN6), PTPN6 (gene 5777) (UniProt P29350); assay: NVS_ENZ_hPTPN6: NovaScreen (NVS) Enzymatic Assay for human Protein Tyrosine Phosphatase Non-receptor Type 6 (PTPN6) (AID 2283210)
# How it was run: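 Recombinant human PTPN6 from SF9 cells, enzyme activity followed by fluorescence after mobility-shift separation of substrate and product at 1.33 h. Chemicals first tested at a single 25 uM in duplicate, then confirmed across concentration series; loss of signal relative to DMSO.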
# [6] = target: human Protein Tyrosine Phosphatase Receptor Type B (PTPRB), PTPRB (gene 5787) (UniProt P23467); assay: NVS_ENZ_hPTPRB: NovaScreen (NVS) Enzymatic Assay for human Protein Tyrosine Phosphatase Receptor Type B (PTPRB) (AID 2283211)
# How it was run: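 Recombinant human PTPRB with a fluorescent substrate, product separated by electrophoretic mobility shift; read 1 h after dosing. Primary screen in duplicate at 25 uM; actives then retested in concentration series; loss of signal versus DMSO.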
# [7] = target: human Protein Tyrosine Phosphatase Non-receptor Type 4 (PTPN4), PTPN4 (gene 5775) (UniProt P29074); assay: NVS_ENZ_hPTPN4: NovaScreen (NVS) Enzymatic Assay for human Protein Tyrosine Phosphatase Non-receptor Type 4 (PTPN4) (AID 2283208)
# How it was run: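 Screened in duplicate at 25 uM, with hits then titrated to a top concentration of 50 uM. Recombinant Sf9-derived PTPN4 turnover was read by fluorescence with electrophoretic separation, 1.33 h after compound addition. DMSO served as baseline.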
# [8] = target: human Protein Tyrosine Phosphatase Receptor Type C (PTPRC), PTPRC (gene 5788) (UniProt P08575); assay: NVS_ENZ_hPTPRC: NovaScreen (NVS) Enzymatic Assay for human Protein Tyrosine Phosphatase Receptor Type C (PTPRC) (AID 2283212)
# How it was run: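 Absorbance-based phosphatase activity of human PTPRC protein extracted from yeast was measured 1 h post-dosing. Compounds first tested at 25 uM in duplicate, then those passing threshold in singleton concentration series to 50 uM.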
# [9] = target: human Rho Associated Coiled-coil Containing Protein Kinase 1 (ROCK1), ROCK1 (gene 6093) (UniProt Q13464); assay: NVS_ENZ_hROCK1: NovaScreen (NVS) Enzymatic Assay for human Rho Associated Coiled-coil Containing Protein Kinase 1 (ROCK1) (AID 2283214)
# Method: as §1, with “NVS_ENZ_hROCK1” for “NVS_ENZ_hPTPN2”, “plate.NVS_ENZ_hROCK1” for “plate.NVS_ENZ_hPTPN2”, “NVS_ENZ_hROCK1,” for “NVS_ENZ_hPTPN2,”, “ROCK1.” for “PTPN2.”, “kinase” for “phosphatase”, “serine/threonine kinase. […]” for “non-receptor tyrosine phosphatase.”
# Chain of human Protein Tyrosine Phosphatase Receptor Type M (PTPRM), PTPRM (gene 5797) (P28827 whole entry, looked up): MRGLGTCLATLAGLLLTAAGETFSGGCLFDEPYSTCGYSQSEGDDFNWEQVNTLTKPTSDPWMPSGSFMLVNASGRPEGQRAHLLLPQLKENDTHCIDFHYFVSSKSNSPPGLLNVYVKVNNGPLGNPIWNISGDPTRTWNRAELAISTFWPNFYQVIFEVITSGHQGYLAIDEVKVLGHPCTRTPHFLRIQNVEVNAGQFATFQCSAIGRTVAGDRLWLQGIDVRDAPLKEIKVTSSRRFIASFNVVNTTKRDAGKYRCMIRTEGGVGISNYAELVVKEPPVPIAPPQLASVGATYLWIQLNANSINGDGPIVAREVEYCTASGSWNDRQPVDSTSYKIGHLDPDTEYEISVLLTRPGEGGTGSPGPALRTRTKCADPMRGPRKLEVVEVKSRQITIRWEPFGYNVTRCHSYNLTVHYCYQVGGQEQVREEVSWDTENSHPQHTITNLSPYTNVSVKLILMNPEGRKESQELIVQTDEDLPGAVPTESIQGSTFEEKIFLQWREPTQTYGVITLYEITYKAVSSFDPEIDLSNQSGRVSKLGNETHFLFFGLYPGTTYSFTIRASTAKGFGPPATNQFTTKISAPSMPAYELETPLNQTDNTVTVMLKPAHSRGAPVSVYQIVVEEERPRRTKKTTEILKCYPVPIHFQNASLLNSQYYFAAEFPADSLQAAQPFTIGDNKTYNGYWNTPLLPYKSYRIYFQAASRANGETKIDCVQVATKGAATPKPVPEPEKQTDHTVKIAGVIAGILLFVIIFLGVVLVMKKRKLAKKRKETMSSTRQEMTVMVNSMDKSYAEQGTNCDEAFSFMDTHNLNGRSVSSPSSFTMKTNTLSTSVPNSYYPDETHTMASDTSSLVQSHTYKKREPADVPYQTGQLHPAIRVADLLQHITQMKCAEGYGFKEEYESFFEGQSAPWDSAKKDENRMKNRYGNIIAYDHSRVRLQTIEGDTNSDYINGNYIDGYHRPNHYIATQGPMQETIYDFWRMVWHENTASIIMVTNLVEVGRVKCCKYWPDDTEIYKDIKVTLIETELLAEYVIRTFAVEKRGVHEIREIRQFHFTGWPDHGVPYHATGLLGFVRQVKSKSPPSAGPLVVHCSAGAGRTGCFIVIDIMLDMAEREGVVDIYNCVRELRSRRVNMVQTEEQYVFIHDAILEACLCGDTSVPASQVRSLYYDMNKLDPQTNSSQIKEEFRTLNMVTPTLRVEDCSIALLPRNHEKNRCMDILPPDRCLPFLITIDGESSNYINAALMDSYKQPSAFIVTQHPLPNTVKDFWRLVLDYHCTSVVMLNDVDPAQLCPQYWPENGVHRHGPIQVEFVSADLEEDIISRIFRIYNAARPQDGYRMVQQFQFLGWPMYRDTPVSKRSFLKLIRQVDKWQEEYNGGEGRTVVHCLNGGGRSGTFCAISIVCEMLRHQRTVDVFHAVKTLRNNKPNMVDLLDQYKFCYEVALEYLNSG
# Chain of human Protein Tyrosine Phosphatase Receptor Type B (PTPRB), PTPRB (gene 5787) (P23467 whole entry, looked up): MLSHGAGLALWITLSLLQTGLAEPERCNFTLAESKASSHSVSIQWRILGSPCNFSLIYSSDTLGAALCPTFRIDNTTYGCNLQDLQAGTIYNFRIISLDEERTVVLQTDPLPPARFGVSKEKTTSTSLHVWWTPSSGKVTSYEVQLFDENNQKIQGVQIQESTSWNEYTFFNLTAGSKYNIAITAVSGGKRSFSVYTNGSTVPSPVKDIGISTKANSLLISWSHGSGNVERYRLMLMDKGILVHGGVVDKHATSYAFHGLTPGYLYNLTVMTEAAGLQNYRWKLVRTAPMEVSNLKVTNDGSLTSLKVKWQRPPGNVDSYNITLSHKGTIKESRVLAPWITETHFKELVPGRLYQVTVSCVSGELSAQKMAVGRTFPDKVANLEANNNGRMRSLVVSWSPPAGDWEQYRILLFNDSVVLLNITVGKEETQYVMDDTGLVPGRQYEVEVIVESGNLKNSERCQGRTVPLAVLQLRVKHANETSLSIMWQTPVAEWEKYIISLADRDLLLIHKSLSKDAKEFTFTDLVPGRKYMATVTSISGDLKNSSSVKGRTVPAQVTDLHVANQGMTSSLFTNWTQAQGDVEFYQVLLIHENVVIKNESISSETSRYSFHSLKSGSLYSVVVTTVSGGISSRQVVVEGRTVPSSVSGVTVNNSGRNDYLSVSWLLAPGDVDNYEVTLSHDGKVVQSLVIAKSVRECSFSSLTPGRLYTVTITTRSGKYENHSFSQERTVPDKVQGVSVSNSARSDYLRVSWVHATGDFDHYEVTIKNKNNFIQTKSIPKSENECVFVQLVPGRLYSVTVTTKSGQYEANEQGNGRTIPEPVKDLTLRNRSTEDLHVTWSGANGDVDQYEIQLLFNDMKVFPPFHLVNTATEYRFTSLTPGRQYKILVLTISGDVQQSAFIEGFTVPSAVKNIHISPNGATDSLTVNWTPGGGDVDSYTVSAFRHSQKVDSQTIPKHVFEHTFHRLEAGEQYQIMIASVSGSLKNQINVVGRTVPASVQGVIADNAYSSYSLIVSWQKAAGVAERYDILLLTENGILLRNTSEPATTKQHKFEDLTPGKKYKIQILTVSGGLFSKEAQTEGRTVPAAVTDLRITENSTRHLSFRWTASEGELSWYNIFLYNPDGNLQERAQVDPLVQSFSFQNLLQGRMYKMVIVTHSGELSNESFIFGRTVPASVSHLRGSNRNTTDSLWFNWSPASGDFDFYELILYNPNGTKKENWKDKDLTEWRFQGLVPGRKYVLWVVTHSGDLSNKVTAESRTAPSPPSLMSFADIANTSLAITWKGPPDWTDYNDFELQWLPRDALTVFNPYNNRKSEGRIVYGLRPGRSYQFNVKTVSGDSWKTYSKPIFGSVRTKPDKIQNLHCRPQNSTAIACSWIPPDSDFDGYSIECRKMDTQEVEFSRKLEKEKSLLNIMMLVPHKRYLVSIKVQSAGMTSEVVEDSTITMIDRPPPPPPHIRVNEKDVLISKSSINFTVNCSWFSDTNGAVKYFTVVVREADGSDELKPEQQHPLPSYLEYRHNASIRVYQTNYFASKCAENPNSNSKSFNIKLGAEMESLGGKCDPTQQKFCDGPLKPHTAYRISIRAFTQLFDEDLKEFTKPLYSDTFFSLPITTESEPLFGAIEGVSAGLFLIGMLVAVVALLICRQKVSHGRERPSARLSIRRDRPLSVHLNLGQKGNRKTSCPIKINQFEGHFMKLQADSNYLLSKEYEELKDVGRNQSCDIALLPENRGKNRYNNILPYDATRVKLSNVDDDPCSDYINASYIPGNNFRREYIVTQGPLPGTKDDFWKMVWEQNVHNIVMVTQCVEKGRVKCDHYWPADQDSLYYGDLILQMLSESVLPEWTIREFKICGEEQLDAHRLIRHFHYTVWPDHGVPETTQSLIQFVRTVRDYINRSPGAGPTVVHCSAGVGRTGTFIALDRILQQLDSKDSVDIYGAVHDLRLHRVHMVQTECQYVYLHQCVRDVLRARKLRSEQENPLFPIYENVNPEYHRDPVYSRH
# Chain of human Protein Tyrosine Phosphatase Receptor Type C (PTPRC), PTPRC (gene 5788) (P08575 whole entry, looked up): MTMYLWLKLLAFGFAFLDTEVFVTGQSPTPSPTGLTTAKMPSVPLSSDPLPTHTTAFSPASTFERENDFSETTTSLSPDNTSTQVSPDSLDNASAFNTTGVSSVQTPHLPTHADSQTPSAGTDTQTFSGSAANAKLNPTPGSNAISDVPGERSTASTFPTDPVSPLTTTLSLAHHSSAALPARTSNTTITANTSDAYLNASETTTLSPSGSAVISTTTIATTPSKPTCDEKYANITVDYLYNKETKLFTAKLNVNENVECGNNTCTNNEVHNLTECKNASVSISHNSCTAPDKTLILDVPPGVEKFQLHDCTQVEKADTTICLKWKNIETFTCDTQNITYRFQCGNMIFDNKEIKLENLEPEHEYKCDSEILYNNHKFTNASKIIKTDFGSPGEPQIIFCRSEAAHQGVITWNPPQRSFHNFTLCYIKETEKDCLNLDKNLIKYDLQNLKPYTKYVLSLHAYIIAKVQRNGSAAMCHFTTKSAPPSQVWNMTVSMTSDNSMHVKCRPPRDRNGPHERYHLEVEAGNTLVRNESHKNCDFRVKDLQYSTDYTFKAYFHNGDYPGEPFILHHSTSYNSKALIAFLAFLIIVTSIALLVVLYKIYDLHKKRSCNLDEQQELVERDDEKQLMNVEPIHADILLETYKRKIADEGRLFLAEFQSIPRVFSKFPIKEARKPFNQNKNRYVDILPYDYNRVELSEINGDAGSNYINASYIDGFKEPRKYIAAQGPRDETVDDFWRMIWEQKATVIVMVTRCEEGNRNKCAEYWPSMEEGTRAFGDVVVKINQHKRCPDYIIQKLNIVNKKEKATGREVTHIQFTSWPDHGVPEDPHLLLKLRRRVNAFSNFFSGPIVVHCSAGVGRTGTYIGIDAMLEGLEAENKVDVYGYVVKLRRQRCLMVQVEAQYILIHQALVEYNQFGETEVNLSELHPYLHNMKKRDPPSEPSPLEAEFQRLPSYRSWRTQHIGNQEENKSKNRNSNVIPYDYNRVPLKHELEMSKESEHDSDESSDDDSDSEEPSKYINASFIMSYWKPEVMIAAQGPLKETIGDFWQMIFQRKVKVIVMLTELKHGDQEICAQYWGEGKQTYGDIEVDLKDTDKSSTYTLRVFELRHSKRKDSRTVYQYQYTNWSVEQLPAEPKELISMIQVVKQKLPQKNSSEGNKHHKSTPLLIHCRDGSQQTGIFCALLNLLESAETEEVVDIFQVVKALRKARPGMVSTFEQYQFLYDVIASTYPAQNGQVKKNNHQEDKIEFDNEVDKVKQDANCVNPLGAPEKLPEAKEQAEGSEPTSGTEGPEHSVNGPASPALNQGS
structure (smiles),measurement,setting,value
CCS(=O)(=O)c1cccnc1S(=O)(=O)NC(=O)Nc1nc(OC)cc(OC)n1,outcome,[1],inactive
same,outcome,[2],inactive
CC(C)(C)C(O)C(Oc1ccc(Cl)cc1)n1cncn1 (configuration not stated),outcome,[3],inactive
same,outcome,[4],inactive
same,outcome,[5],inactive
CC[C@H](C)[C@H]1O[C@]2(C=C[C@@H]1C)C[C@@H]1C[C@@H](C/C=C(\C)[C@@H](O[C@H]3C[C@H](OC)[C@@H](O[C@H]4C[C@H](OC)[C@@H](O)[C@H](C)O4)[C@H](C)O3)[C@@H](C)/C=C/C=C3\CO[C@@H]4[C@H](O)C(C)=C[C@@H](C(=O)O1)[C@]34O)O2 (tested in a mixture with another compound),AC50,[3],41.1 µM (active)
same,AC50,[2],45.3 µM (active)
Oc1cc(Cl)ccc1Oc1ccc(Cl)cc1Cl,outcome,[6],inactive
O=[N+]([O-])c1c(Cl)c(Cl)c(Cl)c(Cl)c1Cl,outcome,[1],inactive
COC(=O)c1ccccc1S(=O)(=O)NC(=O)N(C)c1nc(C)nc(OC)n1,outcome,[3],inactive
same,outcome,[7],inactive
same,outcome,[4],inactive
O=S(=O)(O)C(F)(F)C(F)(F)C(F)(F)C(F)(F)C(F)(F)C(F)(F)C(F)(F)C(F)(F)F,AC50,[3],38.9 µM (active)
same,AC50,[5],34.8 µM (active)
same,AC50,[6],18.7 µM (active) and 37.6 µM (active)
same,AC50,[8],17.1 µM (active) and 15.2 µM (active)
same,outcome,[8],inactive
same,AC50,[1],14.8 µM (active) and 13.1 µM (active)
same,AC50,[9],39 µM (active)
same,AC50,[2],23.6 µM (active) and 43 µM (active)
COC(=O)c1ccccc1S(=O)(=O)NC(=O)Nc1nc(C)nc(OC)n1,outcome,[6],inactive
C#CCN1C(=O)COc2cc(F)c(N3C(=O)C4=C(CCCC4)C3=O)cc21,outcome,[3],inactive

# Source: PubChem BioAssay (EPA / NIEHS)
